PubChem BioAssay (NCATS)
Records with an inconclusive call do not appear. Calls of active or inactive are those of the source. Calls come from the whole dose curve; as a rule, active = well fitted curve in the direction sought with a large enough effect; inconclusive = small, poorly fitted or top-dose-only effect, or another doubt; inactive = no such curve, though single readings can be large; an effect the other way counts as inactive or inconclusive.

Key:
[1] = MCF7 Cancer Cell Toxicity qHTS against the NCATS CANVASS Library (AID 1347369)
Procedure, shortened: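 MCF7, 500 cells/well; cpds 11-pt qHTS; 72 hr, 37C/5% CO2; CellTiterGlo ATP luminescence.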

[2] = qHTS for ATAD5 Antagonist screened against the NCATS CANVASS Library (AID 1347370);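 note: HEK293T cells carrying an ATAD5 luciferase reporter co-treated with 10 µM 5-fluorouridine; series mostly up to about 46 µM; nearly all actives have a fitted effect of over 65% in size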
Procedure, shortened: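 HEK293T cells with stably integrated ATAD5-luciferase reporter, 2000/well, 5 h attachment; compounds plus 10 µM 5-fluorouridine, 16 h at 37 °C. Luciferase luminescence read, with CellTiter-Fluor viability read first.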

[3] = J3T Cancer Cell Toxicity qHTS against the NCATS CANVASS Library (AID 1347371);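 note: J3T is a canine glioma cancer cell line seeded at 500 cells per well; series mostly up to about 46 µM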
Procedure, shortened: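 Cells plated at 500 per well, compounds pin-transferred, plates incubated 72 hr at 37C, then CellTiterGlo added and luminescence read to measure ATP content.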

[4] = biological target: Nuclear receptor subfamily 1 group I member 3 (Homo sapiens) (UniProt Q14994); assay: qHTS for Constitutive Androstane Receptor (CAR) Antagonist screened against the NCATS CANVASS Library (AID 1347372);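 note: cells stimulated with 50 nM CITCO agonist so inhibition reflects antagonism; series mostly up to about 46 µM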
Nuclear receptor subfamily 1 group I member 3 (Homo sapiens), sequence (Q14994 whole entry, looked up): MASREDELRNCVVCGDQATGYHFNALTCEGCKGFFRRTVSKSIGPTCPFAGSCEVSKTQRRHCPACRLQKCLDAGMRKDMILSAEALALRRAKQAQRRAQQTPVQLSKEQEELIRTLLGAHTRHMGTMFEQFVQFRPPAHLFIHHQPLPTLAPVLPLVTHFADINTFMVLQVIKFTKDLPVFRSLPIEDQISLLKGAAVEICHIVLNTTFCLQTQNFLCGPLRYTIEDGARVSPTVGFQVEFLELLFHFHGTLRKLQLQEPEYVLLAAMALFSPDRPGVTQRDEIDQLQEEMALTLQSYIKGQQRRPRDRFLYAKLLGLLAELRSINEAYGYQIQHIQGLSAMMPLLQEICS
Procedure, shortened: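 HepG2 cells stably carrying hCAR and CYP2B6-2.2kb luciferase reporter, 2500 cells/well, compound with 50 nM CITCO agonist for 24hr at 37C. ONE-Glo luminescence measured CAR activity; CellTiter-Fluor read viability.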

[5] = biological target: Nuclear receptor subfamily 1 group I member 3 (Homo sapiens) (UniProt Q14994); assay: qHTS for Constitutive Androstane Receptor (CAR) Agonist screened against the NCATS CANVASS Library (AID 1347373);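 note: every well also contained 1.5 µM PK11195 alongside the test compound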
Procedure, shortened: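 HepG2-hCAR-CYP2B6 cells, 2500/well, attached 4hr; cpd + PK11195 1.5uM final; 24hr 37C 5% CO2. CellTiter-Fluor viability read, then ONE-Glo luminescence for CAR activation.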

[6] = qHTS for Hypoxia signaling pathway (HIF-1) antagonists against the NCATS CANVASS Library (AID 1347374);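 note: HRE-bla ME-180 cells stimulated with cobalt chloride to stabilize HIF-1alpha; series mostly up to about 38 µM; nearly all actives have a fitted effect of over 60% in size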
Procedure, shortened: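 HRE-bla ME-180 cells in medium with 0.5% dialyzed FBS received compounds (11-point series) plus CoCl2 (60 uM addition stock) for 17 hrs at 37C. Beta-lactamase activity read with CCF4 (405 nm ex, 460/530 nm em); CellTiter-Glo viability measured in same wells.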

[7] = qHTS for Hypoxia signaling pathway (HIF-1) agonists against the NCATS CANVASS Library (AID 1347375)
Procedure, shortened: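 ME-180 HRE-bla reporter cells; 2,000/well, 0.5% dialyzed FBS; cpd added after 5 h, 17 h 37C/5% CO2; CCF4-AM 2 h RT; FRET 460/530 nm; CellTiter-Glo viability same wells, 30 min.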

[8] = 10-beta competent E. coli microbial cell viability qHTS against the NCATS CANVASS Library (AID 1347376); note: series mostly up to about 46 µM
Procedure, shortened: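 E. coli 10-beta, 0.2 OD; cpds 11-pt; o/n 37C, 5% CO2; BacTiter-Glo 20 min RT; luminescence (ATP) = viable cells. Daunomycin ctrl.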

[9] = DH5-alpha competent E. coli microbial cell viability qHTS against the NCATS CANVASS Library (AID 1347377); settings: outcome: dose series up to 46.1 µM unless noted
Procedure, shortened: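 qHTS, 11-pt; E. coli DH5-alpha, 0.2 OD; o/n 37C/5% CO2; BacTiter-Glo, 20 min RT; luminescence.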

[10] = qHTS for H2AX Agonists against the NCATS CANVASS Library (AID 1347378)
Procedure, shortened: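 CHO-K1 cells were plated overnight at 37C, then exposed to compounds (concentration series, 0.76% DMSO final) for 3 hr at 37C. Lysates received Eu-cryptate anti-pH2AX (S139) and d2 anti-H2AX antibodies; after 24 hr at room temperature, TR-FRET 665/620 nm ratio was read.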

[11] = qHTS for Inflammasome Signaling Inhibitors: IL-1-beta AlphaLISA screen against the NCATS CANVASS Library (AID 1347379);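 note: human THP-1 cells primed with LPS then triggered with ATP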
Procedure, shortened: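 THP-1 cells pretreated 1 hr with compound (up to 57.5 uM final), then stimulated with LPS (250 ng/mL final) and ATP (1.25 mM final). Secreted IL-1B measured by AlphaLISA after 16 hr; glyburide as positive control.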

[12] = Inflammasome Signaling qHTS Counterscreen: IL-1-beta AlphaLISA counterscreen against the NCATS CANVASS Library (AID 1347381);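 note: cell-free check with purified IL-1β in medium and no THP-1 cells; series mostly up to about 57 µM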
Procedure, shortened: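 Cell-free interference check: compounds added to medium spiked with 4 pg purified IL-1β. Anti-IL-1β acceptor beads (6 ug/mL) with 0.6 nM biotinylated antibody added for 1 h at RT, then streptavidin donor beads (24 ug/mL) for 30 min in the dark. AlphaLISA read at 680/615 nm.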

[13] = Cytotoxicity qHTS for assessment of Hepg2 cells membrane integrity screened against the NCATS CANVASS Library (AID 1347387)
Procedure, shortened: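 qHTS, 11-pt conc. series, 0.59 nM - 46 uM final; HepG2 2000 cells/well, overnight attachment; 5 hr compound exposure 37C/5% CO2; CytoTox-ONE, 10 min RT; fluorescence ex560/em590 = LDH from damaged membranes.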

[14] = qHTS for Activators of p53 Stress Response Pathway screened against the NCATS CANVASS Library (AID 1347388)
Procedure, shortened: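 p53RE-bla HCT-116 cells (4000/well) were pre-incubated for 5 h, then treated with compound (11 points) for 16 h at 37C. After 2 h with CCF4, the 460/530 nm ratio gave reporter activation; CellTiter-Glo measured viability.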

[15] = qHTS assay for small molecule disruptors of mitochondrial membrane potential screened against the NCATS CANVASS Library (AID 1347389); note: series mostly up to about 46 µM; nearly all actives have a fitted effect of over 60% in size
Procedure, shortened: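 HepG2, 2,000 cells/well, attached overnight; compound 1 hr, 37C, 5% CO2; Mito-MPS dye 30 min, 37C; fluorescence 535 nm (monomer) and 590 nm (aggregate); decreased 590/535 ratio = depolarization.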

[16] = Secretion counterscreen for inhibitors of the SERCaMP assay screened against the NCATS CANVASS Library (AID 1347390);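 note: light from luciferase secreted into medium read as a measure of general secretion; series mostly up to about 77 µM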
Procedure, shortened: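 SH-SY5Y cells expressing constitutively secreted GLuc, 1000 cells/well, attached 4 h at 37C, then exposed to compounds (0.001 - 77 uM, 11-pnt series) for 20 h. Coelenterazine added; luminescence read to flag secretory-pathway interferers.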

[17] = qHTS for activators of Nrf2/ARE signaling pathway screened against the NCATS CANVASS Library (AID 1347391); note: nearly all actives have a fitted effect of over 60% in size
Procedure, shortened: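 Plate ARE-bla HepG2 cells at 2000/well and let them settle 5 h. Pin-transfer compounds in DMSO, incubate 16 h at 37C. Load CCF4 for 2 h at room temperature and read blue/green fluorescence.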

[18] = qHTS for activators of dead-cell proteases activity screened against the NCATS CANVASS Library (AID 1347392);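 note: luminescence from protease leaking out of membrane-damaged cells cleaving impermeant substrate; rising signal means more cytotoxicity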
Procedure, shortened: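 HepG2 cells, 2000/well, attached 18 h at 37C, then exposed to compounds (11-point qHTS) for 5 h. Dead-cell protease release read as luminescence from cell-impermeant AAF-aminoluciferin substrate after 15 min at room temperature.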

[19] = qHTS for inhibitors of ER calcium dysfunction: SERCaMP assay screened against the NCATS CANVASS Library (AID 1347393);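 note: series mostly up to about 77 µM; lower secreted reporter signal means inhibitor of ER calcium depletion; nearly all actives have a fitted effect of over 40% in size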
Procedure, shortened: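 SH-SY5Y GLuc-SERCaMP, 1000 cells/well, 4 h attach; cpd 16 h, 37C/5% CO2; thapsigargin (added as 6x 600 nM) 4 h; coelenterazine; luminescence. Reduced reporter release = ER Ca stabilization.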

[20] = Vero-766 cells viability qHTS against the NCATS CANVASS Library: Counterscreen for Zika virus inhibition assay (AID 1347394); note: series mostly up to about 46 µM; nearly all actives have a fitted effect of over 60% in size
Procedure, shortened: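 Uninfected Vero 766 (African green monkey) cells, 1000/well, attached overnight, then exposed 72 h at 37C to compounds (11-point qHTS). Viability read by CellTiter-Glo luminescence; media-only wells served as 100% inhibition.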

[21] = qHTS for inhibitors of Wild type Zika virus screened against the NCATS CANVASS Library (AID 1347396);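 note: ATP luminescence of surviving cells so rescue from viral cell killing; series mostly up to about 46 µM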
Procedure, shortened: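 Using ATP-based luminescence (CellTiter Glo), this screen scores rescue of Vero 766 cells from wild-type Zika killing at 72 h post-infection. Compounds are tested in a concentration series.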

[22] = Viability qHTS for inhibitors of the SERCaMP assay screened against the NCATS CANVASS Library (AID 1347400); note: series mostly up to about 92 µM; nearly all actives have a fitted effect of over 70% in size
Procedure, shortened: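 SH-SY5Y SERCaMP MJH297 cells, 1000/well; 4 h settle, 37C/5% CO2; pin-transferred cpds; 48 h; CellTiter-Glo lum. Pos ctrl bortezomib 0.0001 - 4.6 uM.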

[23] = Redox Reaction Profiling qHTS: Assay Interference Panel against the NCATS CANVASS Library (AID 1347401)
Procedure, shortened: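 Compounds in 11-point series incubated with 5 uM resazurin and 200 uM DTT in 50 mM HEPES pH 7.3, 50 mM NaCl. Resorufin fluorescence (Ex 525/Em 598) read before and after 15 min in the dark.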

Measured: Potency

CCC1=C2CCCN3C(=O)O[C@H]([C@H]1OC(C)=O)[C@H]23
inactive: all assays above
